# About 310 (2.8%) of roughly 11,000 compounds were called active. Rule as the data show it: active = activity change below about -85%; inactive = the rest. The sample as a whole holds a higher share of actives than the screen did.
# Test system: intestinal alkaline phosphatase [Mus musculus]
# Experiment: activators of mouse IAP, confirmation, biochemical, luminescence, single concentration (AID 434970)
# Conditions: purified mouse IAP, CDP-Star luminescence, 30 min, at 10 µM; activation factor: measured here: IAP activation factor, stronger effect = higher value; activity change, negative = activation: stronger effect = lower value
SMILES,activation factor,"activity change, negative = activation"
Cc1cccc(NC(=S)NC(C)CCc2ccccc2)c1 (stereo not given),1.15,-14.6% (inactive)
N#Cc1ccc(N2CCN(c3ccc(F)cc3)CC2)cc1,0.995,0.5% (inactive)
Cc1csc(NC(=O)Nc2cccc(Cl)c2)n1,1.11,-11.1% (inactive)
O=C(Nc1ccc(Cl)cc1Cl)NC1CCN(S(=O)(=O)c2ccc(F)cc2)CC1,2.16,-116% (active)
CCCNC(=O)c1ccccc1NC(=O)CN(c1ccccc1OCC)S(C)(=O)=O,1.15,-15.4% (inactive)
Cc1ccc2[nH]c3c(N4CCN(Cc5ccccc5)CC4)ncnc3c2c1,1.25,-24.6% (inactive)
CCOc1ccc(OCCCN(C)C)cc1,0.976,2.4% (inactive)
Cc1cc(Cn2nc(-c3ccccc3)cc2C(=O)NCc2cccc(C(F)(F)F)c2)on1,2.25,-125% (active)
Cc1ccc(OCCn2cnc3c(N)ncnc32)cc1,0.932,6.8% (inactive)
C[C@H]1CN([C@@H](C)CO)C(=O)c2cc(NC(=O)NC3CCCCC3)ccc2O[C@H]1CN(C)C(=O)Nc1ccc(C(F)(F)F)cc1,1.58,-58.1% (inactive)
O=C(CNC1CCCCCC1)Nc1ccccc1N1CCCCC1,1.04,-3.7% (inactive)
CC(C)(C)OC(=O)CC[C@@H](C(=O)NCCCCCCCCCCC(=O)N1CCN(C(=O)OC(C)(C)C)CC1)n1cc(CCCCCNC(=O)OC(C)(C)C)nn1,1.51,-51% (inactive)
Cn1c(COc2ccc3ccccc3c2)nnc1SCC(=O)O,0.952,4.85% (inactive)
COc1ccc(NC(=O)Nc2ccc3c(c2)C(=O)N([C@H](C)CO)C[C@H](C)[C@@H](CN(C)S(=O)(=O)c2ccc(OC)cc2)O3)cc1,1.77,-77.3% (inactive)
CCCc1cc(=O)oc2cc3occ(C)c3cc12,0.917,8.35% (inactive)
COc1ccc(NC(=O)c2ccco2)cc1NC(=O)c1cccc(OC(C)C)c1,0.934,6.55% (inactive)
CCNC(=O)C1CCN(S(=O)(=O)c2ccc(F)cc2)CC1,0.998,0.15% (inactive)
CCC(C)c1ccc(NC(=O)C2CC2)cc1 (stereo not given),1.07,-7.35% (inactive)
O=C(CSc1nnc(Cn2nnc3ccccc32)o1)Nc1ccc(Cl)cc1,0.985,1.5% (inactive)
O=C(NCC1CCN(Cc2cccc(Cl)c2)CC1)Nc1ccc(Cl)cc1,1.9,-89.5% (inactive)
CCN(CC)S(=O)(=O)c1ccc(Cl)c(C(=O)Oc2cccnc2)c1,0.919,8.05% (inactive)
O=C(Cc1cccc2ccccc12)NNC(=O)Nc1cccc(Cl)c1,0.964,3.65% (inactive)
O=C(NCCCCc1ccccc1)NC[C@@H]1CC[C@@H](Cc2ccc(-c3ccccc3)cc2)O1,4.44,-344% (active)
COc1cc(OC)c2c(-c3ccccc3)cc(=O)oc2c1C(CCN1CCOCC1)c1ccc2c(c1)OCO2 (stereo not given),0.932,6.8% (inactive)
O=C1/C(=C/c2ccco2)CCc2ccccc21,1.04,-4% (inactive)
COc1ccc(OC)c(NC(=O)Cn2c(=O)n(CC(=O)NCc3ccco3)c(=O)c3ccccc32)c1,0.997,0.3% (inactive)
O=C(Nc1ccc(Cl)cc1)C1CC(=O)n2c(nc3ccccc32)N1 (stereo not given),2.06,-106% (active)

SMILES,activation factor,"activity change, negative = activation"
COCCn1c(-c2cc(OC)c(OC)c(OC)c2)nc2oc3ccccc3c(=O)c2c1=O,0.931,6.9% (inactive)
CCOC(=O)N1CCN(C(=O)Cn2c(C)cc3ccccc3c2=O)CC1,1.12,-11.8% (inactive)
CCN(CC)CCNC(=O)Cn1nc(-c2ccccc2)c2ccccc2c1=O,0.954,4.6% (inactive)
COc1ccc(CN2CCC(n3nccc3NC(=O)CCc3ccccc3)CC2)c(C)c1C,1.6,-60% (inactive)
Cc1onc(-c2ccccc2)c1CNC(=O)Nc1ccc(C(F)(F)F)cc1,1.99,-99.1% (active)
O=C(Nc1ccc(Br)c(Cl)c1)C1CC1,1.01,-1.05% (inactive)
O=C(Nc1ccc(C(=O)N2CCCCC2)cc1)Nc1cccc(Cl)c1,2.39,-139% (active)
COc1ccccc1CNC(=O)C1(NC(=O)Nc2ccc(C)cc2)CCCCC1,3.44,-244% (active)
CC1C(C)C(O)(c2ccccc2)CCN1C (stereo not given),0.956,4.35% (inactive)
COc1ccc(-c2noc(CCCC(=O)NCCc3ccccc3)n2)cc1OC,0.998,0.25% (inactive)
COc1ccc(CN(CC(O)COCc2ccccc2)S(=O)(=O)c2ccccc2Br)cc1OC (stereo not given),1.04,-3.55% (inactive)
Fc1ccccc1Cn1nnc2c(NCc3ccccn3)ncnc21,0.966,3.35% (inactive)
COCc1ccc(CN2CCC(C(=O)Nc3cccc(-c4cccc(Cl)c4)c3)CC2)o1,4.36,-336% (active)
CSCC[C@H](N)C(=O)NC[C@H]1O[C@@H](n2cnc3c(N)ncnc32)[C@H](O)[C@@H]1O,0.994,0.55% (inactive)
CC(C)NC(=O)N(C)C[C@H]1Oc2ccc(NC(=O)Nc3ccc(C(F)(F)F)cc3)cc2C(=O)N([C@H](C)CO)C[C@@H]1C,1.96,-96.3% (inactive)
COc1ccc(C2CC(c3ccccc3)n3nnnc3N2)cc1 (stereo not given),1.15,-14.9% (inactive)
Cc1ccc(NC(=O)CS(=O)CC(=O)NCC2CCCO2)cc1 (stereo not given),1.07,-6.55% (inactive)
Cc1cc(NC(=O)CN2C(=O)C3CC=CCC3C2=O)no1 (stereo not given),0.929,7.05% (inactive)
Cc1ccc(C(C)NC(=S)NCc2ccc(F)cc2)c(C)c1 (stereo not given),1.39,-38.5% (inactive)
C#CCOCCOCCOCCNc1nc(N2CCN(C(=O)CCCCCCCCCCNC(=O)[C@H](CCCCN)n3cc(C)nn3)CC2)nc(N2CCN(C(=O)CCCCCCCCCCNC(=O)[C@@H]([C@H](C)CC)n3cc(CCCCCN)nn3)CC2)n1,3.63,-263% (active)
Cc1ccc(NC(=O)N2CCC(NC(=O)c3ccccc3C)CC2)cc1,0.993,0.7% (inactive)
O=C(NNc1cccc(Cl)n1)Nc1ccccc1,0.964,3.55% (inactive)
COc1cccc(NC(=O)NC2CCN(Cc3nnnn3Cc3ccc4c(c3)OCO4)CC2)c1,1.58,-58.1% (inactive)
O=C(Nc1ccc(Cl)c(C(F)(F)F)c1)NC1CC2CCCC(C1)N2Cc1ccccc1 (stereo not given),7.69,-669% (active)
COc1cc(=O)n(C)c2cc(N(C)C)ccc12,0.917,8.35% (inactive)
Cc1ccc(NC(=O)C2C(c3ccccc3)C2(Cl)Cl)c(C)c1 (stereo not given),1.59,-59.4% (inactive)
O=C(O)CS(=O)(=O)c1ccc(Oc2ccc(S(=O)(=O)CC(=O)O)cc2)cc1,1.1,-10.4% (inactive)

SMILES,activation factor,"activity change, negative = activation"
O=C(NCC1CCN(c2ccc(S(=O)(=O)N3CCOCC3)cc2)CC1)Nc1ccccc1,1.77,-77.3% (inactive)
CCN1CCN(CCC(=O)Nc2cccc(OC)c2)CC1,0.925,7.45% (inactive)
CCOC(=O)c1ccc(NC(=O)c2ccc3c(c2)OCO3)cc1,0.959,4.1% (inactive)
CC(=O)N1CCN(c2ccc(NCc3ccc(C)cc3)cc2)CC1,1.09,-9.45% (inactive)
C1CN(c2nc3nonc3n3nnnc23)CCO1,0.972,2.75% (inactive)
CCc1ccc(NC(=O)NCC2CCN(Cc3cccc(Cl)c3)CC2)cc1,2.2,-120% (active)
O=C(c1cccs1)[C@@H]1[C@@H]2C(=O)N(Cc3ccc4c(c3)OCO4)C(=O)[C@@H]2C2c3ccccc3C=CN21 (stereo not given in full),0.569,43.1% (inactive)
COc1ccc(Cl)cc1NC(=O)CCc1ccccc1,0.97,3% (inactive)
C[C@H](CO)N1C[C@H](C)[C@@H](CN(C)S(=O)(=O)c2ccc(F)cc2)Oc2ccc(NC(=O)Nc3ccc4c(c3)OCO4)cc2C1=O,1.82,-81.6% (inactive)
COc1ccc(CNC(=O)C(C)n2ccc3cc(S(=O)(=O)N4CCCCCC4)ccc32)cc1 (stereo not given),1.91,-90.9% (inactive)
COc1ccccc1NC(=S)NCCC(c1ccccc1)c1ccccc1,1.39,-38.9% (inactive)
O=C(NCc1ccccn1)NC12CC3CC(CC(C3)C1)C2,1.06,-6.25% (inactive)
N[C@@H](Cc1ccccc1)c1nnc2sc(SCc3ccccc3)nn12,0.972,2.75% (inactive)
COc1cccc(NC(=O)Nc2ccc(C)c(Cl)c2)c1,2.17,-117% (active)
Fc1cccc(NC(=S)NCc2ccc(Cl)cc2)c1,1.31,-30.9% (inactive)
COc1cccc(NC(=O)Nc2ccc3c(c2)CCC3)c1,2.9,-190% (active)
C[C@H](CO)N1C[C@H](C)[C@@H](CN(C)C(=O)Nc2ccc(C(F)(F)F)cc2)Oc2ccc(NC(=O)NC3CCCCC3)cc2C1=O,1.76,-76.3% (inactive)
CN1CCN(C(=O)c2ccc3c(c2)OCCO3)CC1,0.959,4.15% (inactive)
C=CCN1C2CCCC1CC(NC(=O)Nc1cccc(C(C)=O)c1)C2 (stereo not given),0.972,2.8% (inactive)
Cc1cccc(NC(=S)NC2CCSc3ccccc32)c1 (stereo not given),3.43,-242% (active)
c1coc(C2Nc3cccc4cccc(c34)N2)c1,0.307,69.3% (inactive)
S=C(Nc1cc(Cl)cc(Cl)c1)NC1CCN(Cc2ccccc2)CC1,1.54,-53.5% (inactive)
COc1ccc(C2/C=C\CN(C(=O)c3ccccc3)CC(=O)N2Cc2cccc(F)c2)cc1 (stereo not given),1.01,-1.35% (inactive)
CCOC(=O)c1c(C)[nH]c(O)c1C=Nc1ccc(C(F)(F)F)cc1,0.846,15.4% (inactive)
O=C(Oc1cccc(NC(=O)c2ccco2)c1)c1ccc(Br)c(S(=O)(=O)N2CCCCC2)c1,0.907,9.3% (inactive)
CCOC(=O)c1ccc(NC(=O)NCc2ccc(OC)cc2)cc1,1.49,-49% (inactive)
